Results taken from PubChem BioAssay (NCATS).
Values joined by “and” are separate entries in the source; they are usually repeats but may differ in a detail not shown here. Equal entries are not always repeated. Inconclusive results are not listed. Some structures have more than one record in an assay (separate samples or runs), and their calls can disagree. Active and inactive are the calls of the source. Calls come from the whole dose curve; as a rule, active = well fitted curve in the direction sought with a large enough effect; inconclusive = small, poorly fitted or top-dose-only effect, or another doubt; inactive = no such curve, though single readings can be large; an effect the other way counts as inactive or inconclusive. *1 amine or outer side, *2 acyl side, *3 side chain or, on linkers, in order; H or OH if unused. Where a SMILES comes first, the peptide text is derived from it. Bridges are numbered along the chain shown (N, C = ends). [ ]: non-standard residue; d: D form. The star is where a group is joined. ξ: configuration not given here. ξhTyr(3S-OH,4S-OH,3'-OSO3H) = NC(C(=O)O)[C@H](O)[C@@H](O)c1ccc(O)c(OS(=O)(=O)O)c1; Orn(4R-OH,5R-OH) = O=C([C@H](C[C@@H](O)[C@@H](O)N[*:3])N[*:1])[*:2]; X2 = CCCCCOc1ccc(-c2cc(-c3ccc(C(=O)*)cc3)no2)cc1; X3 = C[C@H]1CN([*:1])C(C(=O)[*:2])[C@H]1O; ξGln(3R-OH) = NC(=O)C[C@@H](O)C(N)C(=O)O; ξPro(4R-OH) = O=C(O)C1C[C@@H](O)CN1; ξThr(3R) = C[C@@H](O)C(N)C(=O)O

Key:
[1] = target: Glutathione peroxidase 1 (Homo sapiens) (UniProt P07203); experiment: Primary qHTS Assay for Inhibitors of Recombinant Selenoprotein Glutathione Peroxidase 1 (GPX1) (AID 1845191); note: nearly all actives have a fitted effect of over 65% in size; note: potency is the fitted concentration of half-maximal effect
In short: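 10 nM GPX1 + cpd, 30 min RT; start w/ 1 mM GSH, 0.5 mM cumene hydroperoxide, 0.5 mM NADPH, 100 nM GR, 0.01% BSA; buffer 50 mM Tris-HCl pH 7.5, 2 mM EDTA, 150 mM NaCl; Fl 340/450, 0 & 15 min.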

[2] = target: Phospholipid hydroperoxide glutathione peroxidase GPX4 (Homo sapiens) (UniProt P36969); experiment: Primary qHTS Assay for Inhibitors of Recombinant Selenoprotein Glutathione Peroxidase 4 (GPX4) (AID 1845192); note: nearly all actives have a fitted effect of over 65% in size; note: potency is the fitted concentration of half-maximal effect
In short: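 NADPH consumption, followed by fluorescence at 340/450 nm between 0 and 15 min, reports GPX4 activity via coupled glutathione reductase (100 nM). Enzyme 200 nM was pre-exposed to compound 30 min; 0.5 mM cumene hydroperoxide and 1 mM GSH served as substrates.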

[3] = target: Luciferin 4-monooxygenase (Photinus pyralis) (UniProt P08659); experiment: Primary firefly luciferase (FLuc) qHTS assay for identification of artifact compounds. (AID 1845220); note: nearly all actives have a fitted effect of over 60% in size
In short: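 Compounds sat 15 min at room temperature with 10 uM luciferin and 10 uM ATP (pH 7.6 Tris acetate). Firefly luciferase (10 nM final) was then added, and luminescence was read 5 min later. Data normalized to no-enzyme and DMSO controls were Hill-fitted.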

[4] = test system: Nanoluciferase (engineered Oplophorus gracilirostris luciferase); experiment: Primary Nanoluciferase (NLuc) qHTS assay for identification of artifact compounds. (AID 1845222); note: series mostly up to about 54 µM
In short: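 Luminescence from secreted NLuc (filtered, 1:55-diluted S16 cell medium) read 5 min after Nano-Glo substrate; compounds preincubated 15 min, RT. Hill fits of inhibition normalized to DMSO and no-enzyme.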

[5] = Primary redox qHTS assay for identification of artifact compounds. (AID 1845223)
In short: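 Amplex Red (25 uM) and HRP (250 mU/mL) in HBSS, with compounds for 15 min, then 250 uM DTT for 30 min, room temperature, dark. Fluorescence 525/598 nm read; normalized to DMSO and 10 uM DA3003; Hill fit.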

Measured: Potency

Glutathione peroxidase 1 (Homo sapiens), sequence (P07203 whole entry, looked up): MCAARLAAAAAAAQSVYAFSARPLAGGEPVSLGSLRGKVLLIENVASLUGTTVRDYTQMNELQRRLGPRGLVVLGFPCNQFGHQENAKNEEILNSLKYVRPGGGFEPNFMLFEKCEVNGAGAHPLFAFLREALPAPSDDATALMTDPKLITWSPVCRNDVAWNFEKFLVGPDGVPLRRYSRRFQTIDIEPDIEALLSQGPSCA
Phospholipid hydroperoxide glutathione peroxidase GPX4 (Homo sapiens), sequence (P36969 whole entry, looked up): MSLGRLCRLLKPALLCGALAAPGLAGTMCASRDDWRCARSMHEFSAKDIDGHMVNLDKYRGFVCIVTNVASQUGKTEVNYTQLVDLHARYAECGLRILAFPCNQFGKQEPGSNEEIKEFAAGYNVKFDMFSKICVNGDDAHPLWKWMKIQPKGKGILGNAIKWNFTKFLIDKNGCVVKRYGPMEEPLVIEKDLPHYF

CCC/C=C/C=C/C1CC(O)C(O)C(=O)C1CO (stereo not given)
not listed: [5]
inactive: all other assays above

C=C1C(O)C(O)C2(CC3C(C)=CCC4C(C)(C(=O)O)CCCC34C)OC2C1O (stereo not given)
not listed: [5]
inactive: all other assays above

CC(=O)/C=C/C1(O)C(C)=CC(=O)CC1(C)C (stereo not given)
not listed: [5]
inactive: all other assays above

COc1ccc(/C=C/C(=O)O[C@@H]2[C@@H](O)[C@@H](O)[C@H](O[C@H]3[C@@H]4C=CO[C@@H](O[C@@H]5O[C@H](CO)[C@@H](O)[C@H](O)[C@H]5O)[C@@H]4[C@@]4(CO)O[C@@H]34)O[C@H]2C)cc1
not listed: [5]
inactive: all other assays above

COC(=O)C1=COC(OC2OC(CO)C(O)C(O)C2O)C2C(C)C(OC(=O)/C=C/c3ccc(O)cc3)C(O)C12 (stereo not given)
not listed: [5]
inactive: all other assays above

COC(=O)C1=CO[C@@H](O[C@@H]2O[C@H](CO)[C@@H](O)[C@H](O)[C@H]2O)[C@@H]2[C@@H](C)[C@@H](OC(=O)/C=C/c3ccccc3)[C@@H](O)[C@H]12
not listed: [5]
inactive: all other assays above

Cc1c(C)c(NCC(=O)N(C)C2CCN(Cc3ccc(C(N)=O)cc3)CC2)c(C)c(C)c1N
not listed: [5]
inactive: all other assays above

CCOc1ncc(S(=O)(=O)N2CCN(CC)CC2)cc1-c1nc2c(CC)n(CCOC)nc2c(=O)[nH]1
not listed: [5]
inactive: all other assays above

CC1CC=C2C1CC1(O)C(=O)CC2(C)C1(C)CO (stereo not given)
not listed: [5]
inactive: all other assays above

CC1CC(=O)[C@]2(O)C(C(=O)OCCc3ccc(O)cc3)=CO[C@@H](O[C@@H]3O[C@H](CO)[C@@H](O)[C@H](O)[C@H]3O)[C@H]12 (stereo not given in full)
not listed: [5]
inactive: all other assays above

C[C@]12CCC[C@](C)(C(=O)O)C1[C@@H](O)[C@@H](O)C13CC(CCC12)C(CO)(O[C@@H]1O[C@H](CO)[C@@H](O)[C@H](O)[C@H]1O)C3 (stereo not given in full)
not listed: [5]
inactive: all other assays above

CCCCOc1nc(N)c2c(n1)N(Cc1cccc(CN3CCCC3)c1)CC(=O)N2
not listed: [5]
inactive: all other assays above

CCN1CCN(C(=O)N[C@@H](C(=O)N[C@@H]2C(=O)N3[C@@H]2SC(C)(C)[C@@H]3C(=O)O)c2ccccc2)C(=O)C1=O
not listed: [5]
inactive: all other assays above

C/C=C/C=C/C=C/C(=O)N(C)C(C(=O)NC(C)C(=O)N1CCCC1C(N)=O)C(C)C (stereo not given)
not listed: [5]
inactive: all other assays above

COC(=O)[C@H](c1ccccc1Cl)N1CCC2SC(=O)C=C2C1 (stereo not given in full)
active: [1] 8.06 µM
inactive: [2] | [3] | [4]

CCCCCOc1ccc(-c2cc(-c3ccc(C(=O)N[C@H]4C[C@@H](O)[C@@H](O)NC(=O)C5[C@@H](O)[C@@H](C)CN5C(=O)C([C@H](O)CC(N)=O)NC(=O)C([C@H](O)[C@@H](O)c5ccc(O)c(OS(=O)(=O)O)c5)NC(=O)C5C[C@@H](O)CN5C(=O)C([C@@H](C)O)NC4=O)cc3)no2)cc1 (stereo partly drawn) (X2-[Orn(4R-OH,5R-OH)][ξThr(3R)][ξPro(4R-OH)][ξhTyr(3S-OH,4S-OH,3'-OSO3H)][ξGln(3R-OH)][X3]; lactam 1-C)
inactive and 2 µM (active): [2]
inactive: [1] | [3] | [4]

C/C(=C\C1CCC(C)C2CCC3(C)OC123)C(=O)O (stereo not given)
not listed: [5]
inactive: all other assays above

C/C(=C\C(=O)C[C@@]12C(=O)O[C@]3(C)CC[C@H]1C[C@H]23)C(N)=O
not listed: [5]
inactive: all other assays above

C=C1C[C@@]2(O)O[C@@]3(C[C@H]2C(C)C)[C@@H](C)CC[C@@H]13
inactive: all assays above

Cc1cn(C[C@H](N)C(=O)O)c(=O)n(Cc2ccsc2C(=O)O)c1=O
inactive: all assays above

C[C@H]1CC(=O)C2=C(C1)C(O)C(O)[C@@]1(O)[C@H]2C(=O)c2cccc(O)c2[C@@H]1O (stereo not given in full)
not listed: [5]
inactive: all other assays above

CC(=O)OC/C(=C/C(=O)O)CC[C@@H]1C(CO)=CC[C@@H]2C(C)(C)CCC[C@@]12C
not listed: [5]
inactive: all other assays above

COCCCc1sc(-c2ccccc2)nc1C(=O)Nc1ccccc1-c1nc2cc(CN3CCCC3)cnc2s1
inactive: all assays above

COc1c(C)c(OCC(O)C(C)(C)O)cc2c1CNC2=O (stereo not given)
inactive: all assays above

CC(C)(O)c1ccc2c(c1)C(=O)C[C@H]1[C@](C)(C(=O)O)CCC[C@]21C
inactive: all assays above
